Laboratory results as given in PubChem BioAssay (NCATS).
Inconclusive results are not listed. Calls of active or inactive are those of the source. Unless noted, the call rests on the fitted dose curve; in most records, active means well fitted curve in either direction with a large enough effect (not every such curve was filed as active); inconclusive means small, poorly fitted or top-dose-only effect, or another doubt; inactive means flat fitted curve, though single readings scatter.

Assays:
[1] = target: Lysosomal acid glucosylceramidase (Homo sapiens) (UniProt P04062); test: Glucocerebrosidase-p2 (AID 348; in the data active means potency below about 10 µM; further: potency means the concentration at half of the fitted maximal effect); details: purified GBA, blue fluorogenic substrate, 40 min
Lysosomal acid glucosylceramidase (Homo sapiens), sequence (P04062 whole entry, looked up): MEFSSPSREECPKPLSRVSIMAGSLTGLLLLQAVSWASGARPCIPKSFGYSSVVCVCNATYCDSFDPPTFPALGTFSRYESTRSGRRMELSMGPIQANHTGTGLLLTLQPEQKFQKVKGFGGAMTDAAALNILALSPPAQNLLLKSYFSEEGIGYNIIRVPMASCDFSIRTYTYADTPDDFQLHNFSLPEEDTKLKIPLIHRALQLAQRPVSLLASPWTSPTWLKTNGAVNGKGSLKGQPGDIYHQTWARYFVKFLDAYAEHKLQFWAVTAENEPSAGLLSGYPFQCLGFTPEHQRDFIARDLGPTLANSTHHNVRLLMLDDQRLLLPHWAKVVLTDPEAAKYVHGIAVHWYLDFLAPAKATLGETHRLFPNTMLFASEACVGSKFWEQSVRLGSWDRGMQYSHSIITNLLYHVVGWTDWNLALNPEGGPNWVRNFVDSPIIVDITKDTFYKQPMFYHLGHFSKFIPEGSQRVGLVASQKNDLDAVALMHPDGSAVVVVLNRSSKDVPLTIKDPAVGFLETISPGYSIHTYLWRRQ
Outline: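 Compounds titrated from 0.6 nM upwards against 0.2 nM enzyme in pH 5.9 citric acid/KH2PO4, taurocholate, tween-20; blue fluorogenic substrate 80 uM, 40 min room temperature, stopped and read Ex 365/Em 440 for AC50.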

[2] = AP1 Signaling Pathway (AID 357); details: ME-180 AP-1-bla reporter, EGF-induced, beta-lactamase ratio, 5 h; at 7.69 µM (top of the series) unless noted; further: on the % scale 0 is the no-effect control and ±100 the full control effect
Outline: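 AP-1-bla ME-180 cells with beta-lactamase reporter under AP-1 response element, stimulated with EC50 EGF; compounds titrated, 5 hours at 37 degrees Celsius. CCF4 read at 460/530 nm ratio; positive and negative modulators judged by AC50.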

[3] = NFAT Signaling Pathway (AID 444); details: Jurkat NFAT-bla M1, carbachol, beta-lactamase ratio, 5 h; at 7.69 µM (top of the series) unless noted;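 further: carbachol stimulus at about its EC50 of 1 µM final; on the % scale 0 is the no-effect control and ±100 the full control effect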
Outline: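 Jurkat cells with NFAT-driven β-lactamase reporter and co-expressed M1 receptor, stimulated with carbachol (final 1 uM, ~EC50), compound titration, 5 h at 37 °C. CCF4 loaded 1 h at RT; 460/530 nm ratio gave %activity and AC50.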

[4] = Stat Signaling Pathway (AID 446); details: ME-180 SIE beta-lactamase reporter, IL-6 stimulated, 5 h; at 7.69 µM (top of the series) unless noted;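 further: ME-180 cervical cancer cells given 40 pM IL-6 alongside compound; SIE-controlled beta-lactamase reporter measured as 460/530 nm FRET emission ratio; on the % scale 0 is the no-effect control and ±100 the full control effect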
Outline: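 IL-6/STAT signaling read in ME-180 cells via an SIE beta-lactamase reporter. Stimulus was 40 pM IL-6 (its AC50) for 5 hrs, so both activation and inhibition register.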

[5] = target: Glucocorticoid receptor (Homo sapiens) (UniProt P04150); test: GR-GFP Redistribution (AID 450;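 active means compounds whose dose series gives a full or clear partial fitted curve of increased nuclear translocation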; further: potency means the concentration at half of the fitted maximal effect); details: U2OS GR-GFP nuclear translocation, laser cytometry, 2 h
Glucocorticoid receptor (Homo sapiens), sequence (P04150 whole entry, looked up, the tested form may be a part): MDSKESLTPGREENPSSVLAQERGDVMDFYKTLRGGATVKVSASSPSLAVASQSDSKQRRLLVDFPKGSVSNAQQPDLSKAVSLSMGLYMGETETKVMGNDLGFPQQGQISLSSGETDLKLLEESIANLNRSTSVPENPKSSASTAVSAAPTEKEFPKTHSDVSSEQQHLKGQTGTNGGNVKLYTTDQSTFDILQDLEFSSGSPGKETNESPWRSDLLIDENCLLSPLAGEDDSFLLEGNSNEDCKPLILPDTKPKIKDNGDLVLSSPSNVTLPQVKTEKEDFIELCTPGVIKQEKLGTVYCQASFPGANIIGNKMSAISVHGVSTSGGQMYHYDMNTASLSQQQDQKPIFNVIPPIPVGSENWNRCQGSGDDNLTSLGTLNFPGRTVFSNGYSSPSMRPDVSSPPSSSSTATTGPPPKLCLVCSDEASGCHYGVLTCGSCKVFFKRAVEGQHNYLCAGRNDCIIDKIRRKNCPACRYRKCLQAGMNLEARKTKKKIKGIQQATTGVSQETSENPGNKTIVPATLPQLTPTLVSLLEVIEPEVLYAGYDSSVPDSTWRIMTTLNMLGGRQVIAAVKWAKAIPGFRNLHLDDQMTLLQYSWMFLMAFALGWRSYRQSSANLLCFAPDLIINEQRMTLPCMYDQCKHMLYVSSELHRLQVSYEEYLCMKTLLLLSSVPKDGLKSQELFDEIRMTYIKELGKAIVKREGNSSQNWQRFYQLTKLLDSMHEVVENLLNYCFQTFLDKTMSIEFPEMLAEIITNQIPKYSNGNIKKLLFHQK

[6] = target: Mitogen-activated protein kinase 10 (Mus musculus) (UniProt Q61831); test: JNK3 AlphaScreen Assay (AID 530); details: JNK3 lysate, c-Jun phosphorylation; series mostly up to 57.1 µM;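 further: kinase came from lysate of stimulated human HepG2 cells; signal reports phosphorylation of biotinylated GST-cJun 1-79 at Ser73 with 10 µM ATP; on the % scale 0 is the no-effect control and ±100 the full control effect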
Outline: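 Pre-activated (IL-1β/TNFα) JNK3 in HepG2 lysates phosphorylates biotin-GST-cJun(1-79), 10 uM ATP; anti-phospho-cJun(Ser73) AlphaScreen read at room temperature, pH 7.6 Tris buffer. Compounds pre-incubated 15 min as titrations.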

[7] = target: 3',5'-cyclic-AMP phosphodiesterase 4B (Homo sapiens) (UniProt Q07343); test: qHTS Assay for Inhibitors of PDE-IV (AID 607; active means well fitted activation curve with a large enough effect in the main read-out, with a control signal flat, not every such curve was filed as active; further: % of control where 0% means no effect); details: HEK293 ACTOne CNG channel cells, membrane potential fluorescence; series mostly up to 22.9 µM
3',5'-cyclic-AMP phosphodiesterase 4B (Homo sapiens), sequence (Q07343 whole entry, looked up): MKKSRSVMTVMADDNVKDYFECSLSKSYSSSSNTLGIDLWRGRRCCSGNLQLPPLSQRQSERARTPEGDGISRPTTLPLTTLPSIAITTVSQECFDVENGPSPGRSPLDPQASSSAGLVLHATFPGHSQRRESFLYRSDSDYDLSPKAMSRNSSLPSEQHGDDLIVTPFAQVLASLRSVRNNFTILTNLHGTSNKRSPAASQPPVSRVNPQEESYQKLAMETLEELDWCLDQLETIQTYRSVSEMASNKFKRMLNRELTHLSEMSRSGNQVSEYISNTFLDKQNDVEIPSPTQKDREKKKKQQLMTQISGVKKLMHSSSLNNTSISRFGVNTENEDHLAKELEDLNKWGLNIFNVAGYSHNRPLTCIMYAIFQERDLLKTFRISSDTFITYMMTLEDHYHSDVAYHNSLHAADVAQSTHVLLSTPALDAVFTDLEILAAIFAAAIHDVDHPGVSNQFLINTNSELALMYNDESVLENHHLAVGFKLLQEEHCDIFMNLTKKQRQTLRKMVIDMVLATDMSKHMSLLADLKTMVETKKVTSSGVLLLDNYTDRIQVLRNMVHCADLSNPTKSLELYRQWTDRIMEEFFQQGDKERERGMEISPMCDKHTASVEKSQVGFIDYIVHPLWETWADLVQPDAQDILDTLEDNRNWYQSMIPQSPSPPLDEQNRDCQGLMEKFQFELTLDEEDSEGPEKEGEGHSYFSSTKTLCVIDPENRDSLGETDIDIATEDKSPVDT
Outline: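 Live HEK293 cells with a modified cyclic nucleotide-gated (CNG) channel report intracellular cAMP via membrane-potential dye fluorescence (ex 535/em 590 nm). Endogenous PDE-IV was targeted. Compounds were tested at up to 22.9 uM final; RO 20-1724 100 uM served as control.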

[8] = target: Glucocorticoid receptor (Homo sapiens) (UniProt P04150); test: GR-EFC Redistribution (AID 451; calls by dose curve; further: potency means the concentration at half of the fitted maximal effect); details: CHO-K1 GR-EFC translocation, beta-gal luminescence, 2 h
Outline: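 CHO-K1 cells expressing nuclear EA and GR-ED fragments of b-gal; compounds titrated up to 46 uM final, 2 h at 37 C. GR nuclear translocation read as complemented b-gal luminescence after 1 h RT detection.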

[9] = target: Cytochrome P450 2C19 (Homo sapiens) (UniProt P33261); test: qHTS Assay for Inhibitors and Substrates of Cytochrome P450 2C19 (AID 899; active means well fitted curve in the direction sought with a large enough effect; an effect the other way counts as inactive or inconclusive; further: nearly all actives have a fitted effect of over 60% in size; further: potency means the concentration at half of the fitted maximal effect); details: recombinant CYP2C19, luciferin-H EGE luminescence; series mostly up to 11.4 µM
Cytochrome P450 2C19 (Homo sapiens), sequence (P33261 whole entry, looked up): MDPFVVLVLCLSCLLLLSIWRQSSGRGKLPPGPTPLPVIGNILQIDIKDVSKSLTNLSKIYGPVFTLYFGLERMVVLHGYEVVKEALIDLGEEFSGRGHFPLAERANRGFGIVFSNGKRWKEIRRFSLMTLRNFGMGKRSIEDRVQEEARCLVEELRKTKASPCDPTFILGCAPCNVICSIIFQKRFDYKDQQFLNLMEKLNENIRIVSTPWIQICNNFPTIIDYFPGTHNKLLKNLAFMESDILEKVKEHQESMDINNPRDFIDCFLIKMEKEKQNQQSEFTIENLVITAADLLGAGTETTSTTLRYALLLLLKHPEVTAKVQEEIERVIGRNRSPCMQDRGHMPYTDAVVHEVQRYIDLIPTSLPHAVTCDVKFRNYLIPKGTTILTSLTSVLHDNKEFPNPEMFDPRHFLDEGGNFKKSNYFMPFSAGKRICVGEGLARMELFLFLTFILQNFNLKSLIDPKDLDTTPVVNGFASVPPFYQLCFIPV
Outline: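 Signal comes from luciferase acting on luciferin released by CYP2C19-mediated hydroxylation of Luciferin-H EGE, 10uM (KM). Assay mix: 5nM enzyme, 50mM KPO4; 60 min at 37C with NADPH regeneration. Data normalized against 57uM ketoconazole.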

[10] = target: Cytochrome P450 3A4 (Homo sapiens) (UniProt P08684); test: qHTS Assay for Activators of Cytochrome P450 3A4 (AID 885; active means well fitted curve in the direction sought with a large enough effect; an effect the other way counts as inactive or inconclusive; further: nearly all actives have a fitted effect of over 65% in size); details: recombinant CYP3A4, Luciferin-PPXE luminescence, 60 min; series mostly up to 57.1 µM
Cytochrome P450 3A4 (Homo sapiens), sequence (P08684 whole entry, looked up): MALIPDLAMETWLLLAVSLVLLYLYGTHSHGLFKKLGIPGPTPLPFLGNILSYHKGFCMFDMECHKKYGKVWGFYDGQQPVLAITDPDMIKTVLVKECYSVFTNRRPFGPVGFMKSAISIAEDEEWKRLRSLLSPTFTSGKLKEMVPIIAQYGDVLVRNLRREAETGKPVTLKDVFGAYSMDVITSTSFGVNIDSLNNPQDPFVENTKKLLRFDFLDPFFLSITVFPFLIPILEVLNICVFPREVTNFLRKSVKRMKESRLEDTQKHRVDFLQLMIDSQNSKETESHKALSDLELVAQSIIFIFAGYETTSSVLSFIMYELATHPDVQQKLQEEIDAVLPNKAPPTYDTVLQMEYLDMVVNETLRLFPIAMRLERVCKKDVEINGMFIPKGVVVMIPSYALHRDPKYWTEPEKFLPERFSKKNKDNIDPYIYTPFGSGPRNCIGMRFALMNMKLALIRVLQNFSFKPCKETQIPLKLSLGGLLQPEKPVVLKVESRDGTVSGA
Outline: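 Quantitative HTS format: compounds preincubated with 20nM human CYP3A4 and Luciferin-PPXE substrate at KM, reaction started by NADPH regeneration, stopped after 60 min, luciferase luminescence read 20 min later.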

[11] = target: Cytochrome P450 2D6 (Homo sapiens) (UniProt P10635); test: qHTS Assay for Inhibitors and Substrates of Cytochrome P450 2D6 (AID 891; active means well fitted curve in the direction sought with a large enough effect; an effect the other way counts as inactive or inconclusive; further: nearly all actives have a fitted effect of over 60% in size; further: potency means the concentration at half of the fitted maximal effect); details: recombinant CYP2D6, luciferin-ME EGE luminescence; series mostly up to 11.4 µM
Cytochrome P450 2D6 (Homo sapiens), sequence (P10635 whole entry, looked up): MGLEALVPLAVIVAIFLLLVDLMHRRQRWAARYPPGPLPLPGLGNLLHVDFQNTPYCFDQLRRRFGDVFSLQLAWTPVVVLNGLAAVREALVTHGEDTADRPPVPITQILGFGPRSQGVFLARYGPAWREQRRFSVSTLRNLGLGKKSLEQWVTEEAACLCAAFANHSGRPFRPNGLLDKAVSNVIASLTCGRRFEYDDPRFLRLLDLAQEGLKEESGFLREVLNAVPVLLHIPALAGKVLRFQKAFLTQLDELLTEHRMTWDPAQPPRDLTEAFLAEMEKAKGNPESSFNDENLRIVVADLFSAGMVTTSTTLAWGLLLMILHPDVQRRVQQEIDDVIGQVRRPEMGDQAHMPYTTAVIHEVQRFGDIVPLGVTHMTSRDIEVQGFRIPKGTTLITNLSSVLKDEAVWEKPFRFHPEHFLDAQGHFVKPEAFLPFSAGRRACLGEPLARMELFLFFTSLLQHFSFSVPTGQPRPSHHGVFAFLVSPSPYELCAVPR
Outline: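 Human CYP2D6 (5 nM) with 30 uM Luciferin-ME EGE (at Km) in 100 mM KPO4, compound preincubated 10 min, then NADPH regeneration system for 60 min at room temperature. Luciferin read by luminescence; normalized to 1.43 uM quinidine.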

[12] = qHTS Assay for Identification of Small Molecule Agonists for Hypoxia Response Element Signaling Pathway (AID 914; active means well fitted activation curve with a large enough effect in the signal ratio, with a control signal flat, not every such curve was filed as active; the % refers to the signal ratio; further: % of control where 0% means no effect); details: ME-180 (cervical carcinoma) HRE-bla reporter, beta-lactamase ratio, CoCl2, 17 h; stronger effect = higher value
Outline: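 Compounds in a titration series were added to ME-180 reporter cells alongside an EC50 level of CoCl2. After 17 hours, beta-lactamase activity was read as the 460nm/530nm emission ratio of CCF4, giving AC50 values.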

[13] = target: Cytochrome P450 3A4 (Homo sapiens) (UniProt P08684); test: qHTS Assay for Inhibitors and Substrates of Cytochrome P450 3A4 (AID 884; active means well fitted curve in the direction sought with a large enough effect; an effect the other way counts as inactive or inconclusive; further: potency means the concentration at half of the fitted maximal effect; nearly all actives have a fitted effect of over 50% in size); details: recombinant CYP3A4, Luciferin-PPXE luminescence; series mostly up to 57.1 µM
Outline: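 20 nM human CYP3A4 with 25 uM Luciferin-PPXE (at KM) in 200 mM KPO4, preincubated 10 min with compound; NADPH regeneration started a 60 min RT reaction. Luciferin detected by luminescence, normalized to 57 uM ketoconazole as full inhibition.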

C[C@@]12CC[C@H]3[C@@H](CC[C@H]4C[C@@H](O)CC[C@]43C)[C@H]1CC[C@@H]2C(=O)C[C@H](O)C(F)(F)F
inactive: Potency [1] > 11.4 µM | activity change, negative = inhibition [2] 5.97% | activity change, negative = inhibition [3] 5.84% | activity, negative = inhibition [4] -6.11% | Potency [5] > 46 µM | activity change, negative = inhibition [6] -0.552% [at 11.4 µM] | outcome [7]

ClCC[N+]12CC[N+](CCCl)(CC1)C2 (tested in a mixture with another compound)
inactive: Potency [1] > 11.4 µM | activity change, negative = inhibition [2] 1.69% | activity change, negative = inhibition [3] -23.8% | activity, negative = inhibition [4] 3.41% | activity change, negative = inhibition [6] 2.18% [at 11.4 µM] | outcome [7]

CN(C)[C@@H]1C(=O)C(C(N)=O)=C(O)[C@]2(O)C(=O)C3=C(O)c4c(O)cccc4[C@](C)(O)[C@H]3C[C@@H]12
inactive: Potency [1] > 11.4 µM | activity change, negative = inhibition [2] -8.78% | activity change, negative = inhibition [3] 15.2% | activity, negative = inhibition [4] -10.5% | Potency [5] > 46 µM | activity change, negative = inhibition [6] -5.55% [at 11.4 µM] | outcome [7]

O=C(O)C[O][Sb][O]CC(=O)O
inactive: Potency [1] > 11.4 µM | activity change, negative = inhibition [2] 4.83% | activity change, negative = inhibition [3] 6.08% | Potency [5] > 46 µM | Potency [8] > 9.22 µM | activity change, negative = inhibition [6] 1.01% [at 11.4 µM] | outcome [7] | Potency [9]

CCNC(C)(C)[C@@H](SS)c1ccc(Br)cc1
active: Potency [11] 2 µM
inactive: Potency [1] > 11.4 µM | activity change, negative = inhibition [2] 5.96% | activity change, negative = inhibition [3] 11.8% | activity, negative = inhibition [4] -1.19% | Potency [5] > 46 µM | Potency [8] > 9.22 µM | activity change, negative = inhibition [6] -0.59% [at 11.4 µM] | outcome [7] | activity change, positive = activation [10] -31.2% [at 11.4 µM]

C(=NCCN1CCOCC1)=NC1CCCCC1
inactive: Potency [1] > 11.4 µM | activity change, negative = inhibition [2] -1.14% | activity change, negative = inhibition [3] 12.1% | activity, negative = inhibition [4] 19.2% | Potency [5] > 46 µM | activity change, negative = inhibition [6] 3.92% [at 11.4 µM] | outcome [7]

CN(C)CS/C(N)=N/[C@H](O)C(Cl)(Cl)Cl
inactive: Potency [1] > 11.4 µM | activity change, negative = inhibition [2] 1.46% | activity change, negative = inhibition [3] 23.1% | activity, negative = inhibition [4] 3.46% | Potency [5] > 46 µM | Potency [8] > 9.22 µM | activity change, negative = inhibition [6] 3.54% [at 11.4 µM] | outcome [7] | activation [12] 7.72%

N[C@H](Cc1ccc2oc3cc(=O)c4ccccc4c-3nc2c1)C(=O)O
inactive: Potency [1] > 11.4 µM | activity change, negative = inhibition [2] 25.4% | activity change, negative = inhibition [3] -17.2% | activity, negative = inhibition [4] 7.75% | Potency [5] > 46 µM | Potency [8] > 9.22 µM | activity change, negative = inhibition [6] 0.331% [at 11.4 µM] | outcome [7] | activity change, positive = activation [10] -32.5% [at 11.4 µM]

CC1=C2C(=O)[C@@H]3[C@@H](CC=C4C[C@@H](O)CC[C@@]43C)[C@H]2CC[C@@]12O[C@H]1C[C@H](C)CN[C@H]1[C@@H]2C
inactive: Potency [1] > 11.4 µM | activity change, negative = inhibition [2] 1.78% | activity change, negative = inhibition [3] 3.5% | activity, negative = inhibition [4] 0.17% | Potency [5] > 46 µM | activity change, negative = inhibition [6] 0.541% [at 11.4 µM] | outcome [7]

N[C@@H](Cc1c[nH]c2cc([N+](=O)[O-])ccc12)C(=O)O
inactive: Potency [1] > 11.4 µM | activity change, negative = inhibition [2] -8.44% | activity change, negative = inhibition [3] 5.87% | Potency [5] > 46 µM | Potency [8] > 9.22 µM | activity change, negative = inhibition [6] 4.66% [at 11.4 µM] | outcome [7]

Cc1ccc(O)cc1 (tested in a mixture with another compound)
inactive: Potency [1] > 11.4 µM | activity change, negative = inhibition [2] 3.77% | activity change, negative = inhibition [3] 9.05% | activity, negative = inhibition [4] -4.46% | Potency [5] > 46 µM | activity change, negative = inhibition [6] 1.19% [at 11.4 µM] | outcome [7]

S=P(C1CCCCC1)(C1CCCCC1)[C@H](c1cccnc1)N1CCCC1
inactive: Potency [1] > 11.4 µM | activity change, negative = inhibition [2] 10.9% | activity change, negative = inhibition [3] 5.74% | activity, negative = inhibition [4] -1.57% | Potency [5] > 46 µM | activity change, negative = inhibition [6] 0.158% [at 11.4 µM] | outcome [7] | activity change, positive = activation [10] -61.4% [at 11.4 µM]
active: Potency [13] 3.16 µM | Potency [9] 1.26 µM

O=[As](O)(O)c1ccc(NCc2ccccc2)cc1
inactive: Potency [1] > 11.4 µM | activity change, negative = inhibition [2] -4.31% | activity change, negative = inhibition [3] 11% | activity, negative = inhibition [4] 11.2% | Potency [5] > 46 µM | Potency [8] > 9.22 µM | activity change, negative = inhibition [6] 1.56% [at 11.4 µM] | outcome [7] | Potency [11]

CCNCCC1(CC)C(=O)NC(=O)NC1=O
inactive: Potency [1] > 11.4 µM | activity change, negative = inhibition [2] 0.916% | activity change, negative = inhibition [3] 11.4% | activity, negative = inhibition [4] 2.13% | Potency [5] > 46 µM | outcome [7]

CC(C)(C)c1cc(C#N)cc(Br)c1OP(=O)(Oc1c(Br)cc(C#N)cc1C(C)(C)C)c1ccccc1
inactive: Potency [1] > 11.4 µM | activity change, negative = inhibition [2] 7.55% | activity change, negative = inhibition [3] -6.35% | activity, negative = inhibition [4] 16.6% | Potency [5] > 46 µM | activity change, negative = inhibition [6] -1.35% [at 11.4 µM] | outcome [7]
